Values joined by “and” are separate entries in the source; they are usually repeats but may differ in a detail not shown here. Equal values may be shown once. Inconclusive results are not listed. More than one record can exist for a structure, and the calls need not agree. Active and inactive are the calls of the source. The call rests on the fitted dose curve; in most records, active means well fitted curve in the direction sought with a large enough effect; inconclusive means small, poorly fitted or top-dose-only effect, or another doubt; inactive means no such curve, though single readings can be large; an effect the other way counts as inactive or inconclusive.
Legend:
CRL-7250 [1] = experiment: Cytotoxic Profiling of Annotated Libraries Using Quantitative High-Throughput Screening (AID 1296008); conditions: Five cell lines viability, CellTiter-Glo ATP luminescence, 48-72 h; max response: stronger effect = lower value; further: nearly all actives have a fitted effect of over 60% in size; further: potency means the concentration at half of the fitted maximal effect; on max response: on the % scale 0 is the no-effect control and ±100 the full control effect
Method in brief: (§1)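 Cytotoxicity was measured as CellTiter-Glo ATP luminescence, read after 10 min at room temperature. Compound treatment of the cells lasted 48 or 72 hr at 37 degrees Celsius in a qHTS format.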

HEK293 = experiment: as above; conditions: Five cell lines viability, CellTiter-Glo ATP luminescence, 48-72 h; max response: stronger effect = lower value
Method in brief: as §1

HaCat [2] = experiment: as above; conditions: Five cell lines viability, CellTiter-Glo ATP luminescence, 48-72 h; max response: stronger effect = lower value
Method in brief: as §1

KB-3-1 = experiment: as above; conditions: Five cell lines viability, CellTiter-Glo ATP luminescence, 48-72 h; max response: stronger effect = lower value
Method in brief: as §1

NIH3T3 [3] = experiment: as above; conditions: Five cell lines viability, CellTiter-Glo ATP luminescence, 48-72 h; max response: stronger effect = lower value
Method in brief: as §1

HACAT [4] = experiment: qHTS assay to identify novel small-molecules to repurpose for Merkel cell carcinoma treatment (AID 1296009); conditions: MCC and control cell lines, CellTiter-Glo viability, 72 h; at 44.8 µM (top of the series) unless noted; further: nearly all actives have a fitted effect of over 60% in size; further: potency means the concentration at half of the fitted maximal effect
Method in brief: (§2)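 After compound transfer in DMSO, plates were kept 72 hr at 37 degree celsius. Luminescent ATP signal from CellTiter-Glo served as viability measure, normalized against DMSO and no-cell controls.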

MCC-13 = experiment: as above; conditions: MCC and control cell lines, CellTiter-Glo viability, 72 h; series mostly up to 46 µM
Method in brief: as §2

MCC-26 = experiment: as above; conditions: MCC and control cell lines, CellTiter-Glo viability, 72 h; series mostly up to 46 µM
Method in brief: as §2

C33A = experiment: Primary qHTS to identify gynecologic anti-cancer compounds using libraries of approved drugs and bioactive compounds (AID 1345084); conditions: Gynecologic cancer cell panel viability, ATPlite luminescence, 48 h; series mostly up to 57.5 µM; further: on the % scale 0 is the no-effect control and ±100 the full control effect; nearly all actives have a fitted effect of over 55% in size
Method in brief: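 ATP-based viability (ATPlite), 1,000 cells/well, 16 h pre-incubation, 48 h compound at 37 C, 5% CO2, 15 min RT before read.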

TAB109 = experiment: qHTS profiling for inhibitors of Plasmodium falciparum proliferation (AID 504749); further: nearly all actives have a fitted effect of over 60% in size; further: potency means the concentration at half of the fitted maximal effect; conditions: P. falciparum in erythrocytes, SYBR Green DNA, 72 h; series mostly up to 28.7 µM
Method in brief: (§3)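 Three-day growth assay of blood-stage parasites in erythrocytes (0.3% parasitemia, 2.5% hematocrit) at 37 C, 5% CO2, quantified by SYBR Green DNA staining after overnight detergent lysis.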

TAB113 = experiment: as above; conditions: P. falciparum in erythrocytes, SYBR Green DNA, 72 h; series mostly up to 28.7 µM
Method in brief: as §3

TAB165 = experiment: as above; conditions: P. falciparum in erythrocytes, SYBR Green DNA, 72 h; series mostly up to 28.7 µM
Method in brief: as §3

W2 = experiment: as above; conditions: P. falciparum in erythrocytes, SYBR Green DNA, 72 h; series mostly up to 28.7 µM
Method in brief: as §3

CRL-7250 [5] = experiment: qHTS assay to identify novel small-molecules to repurpose for Merkel cell carcinoma treatment (AID 1296009); conditions: MCC and control cell lines, CellTiter-Glo viability, 72 h; series mostly up to 44.8 µM; further: nearly all actives have a fitted effect of over 60% in size; further: potency means the concentration at half of the fitted maximal effect
Method in brief: as §2

MKL-1 = experiment: as above; conditions: MCC and control cell lines, CellTiter-Glo viability, 72 h; series mostly up to 46 µM
Method in brief: as §2

UISO = experiment: as above; conditions: MCC and control cell lines, CellTiter-Glo viability, 72 h; series mostly up to 46 µM
Method in brief: as §2

WaGa = experiment: as above; conditions: MCC and control cell lines, CellTiter-Glo viability, 72 h; series mostly up to 46 µM
Method in brief: as §2

MKL-2 = experiment: as above; conditions: MCC and control cell lines, CellTiter-Glo viability, 72 h; series mostly up to 46 µM
Method in brief: as §2

HEK293T = experiment: as above; conditions: MCC and control cell lines, CellTiter-Glo viability, 72 h; at 44.8 µM (top of the series)
Method in brief: as §2

NIH3T3 [6] = experiment: as above; conditions: MCC and control cell lines, CellTiter-Glo viability, 72 h; at 44.8 µM (top of the series) unless noted
Method in brief: as §2

CCC(=O)C(CC(C)N(C)C)(c1ccccc1)c1ccccc1 (stereo unspecified)
inactive: max response (CRL-7250 [1]) -4.65% | outcome (HaCat [2]) | max response (KB-3-1) -25% | max response (NIH3T3 [3]) -1.89% | outcome (HACAT [4]) inactive [at 92 µM] | Potency (MCC-13) | Potency (MCC-26) | Potency (C33A)
active: Potency (HEK293) 30.9 µM

Clc1ccc(COC(Cn2ccnc2)c2ccc(Cl)cc2Cl)cc1 (stereo unspecified)
23.7 µM (active) and inactive: Potency (MKL-1)
active: Potency (TAB109) 2.51 µM | Potency (TAB113) 2.82 µM | Potency (TAB165) 0.708 µM | Potency (W2) 1.2 µM | Potency (UISO) 15 µM
21.1 µM (active) and inactive: Potency (MCC-26)
inactive: max response (CRL-7250 [1]) 1.02% | outcome (CRL-7250 [1]) | max response (HEK293) -1.16% | max response (HaCat [2]) -11% | max response (KB-3-1) -10.4% and -10.7% | outcome (CRL-7250 [5]) | Potency (MCC-13) | Potency (WaGa)

N#CC(C#N)=Cc1ccc(O)c(O)c1
inactive: Potency (TAB165) | max response (CRL-7250 [1]) -16.4% | max response (HEK293) -18.8% | outcome (HaCat [2]) | max response (KB-3-1) 1.48% | max response (NIH3T3 [3]) -19.5% | outcome (HACAT [4]) | Potency (MCC-13) | Potency (MCC-26) | Potency (C33A)
active: Potency (MKL-1) 7.5 µM | Potency (WaGa) 13.3 µM

CN(C)CCN(C)CCc1ccc(Cl)c(Cl)c1
inactive: outcome (CRL-7250 [1]) | max response (HEK293) 0.598% | max response (HaCat [2]) -22.4% | max response (KB-3-1) 0.794% | max response (NIH3T3 [3]) -6.27% | outcome (CRL-7250 [5]) | Potency (MCC-13) | Potency (MKL-1) | Potency (MKL-2) | Potency (UISO) | Potency (WaGa)

COc1ccc(C(CN(C)C)C2(O)CCCCC2)cc1 (stereo unspecified)
inactive: Potency (TAB109) | Potency (TAB113) | Potency (TAB165) | max response (CRL-7250 [1]) -3.43% and 1.19% | max response (HEK293) 1.04% | outcome (HEK293) | max response (HaCat [2]) 1.09% and -4.23% | max response (KB-3-1) 2.29% and -2.64% | max response (NIH3T3 [3]) 2.42% | outcome (NIH3T3 [3]) | outcome (HEK293T) | Potency (MCC-13) | Potency (MCC-26) | Potency (MKL-1) | Potency (MKL-2) | outcome (NIH3T3 [6]) | Potency (UISO) | Potency (WaGa) | Potency (C33A)
active: Potency (W2) 1.9 µM

CCCN1CCC[C@@H]2Cc3nc(N)ncc3C[C@H]21
inactive: outcome (CRL-7250 [1]) | max response (HEK293) -17.9% | outcome (HaCat [2]) | max response (KB-3-1) 14.3% | max response (NIH3T3 [3]) -7.61% | outcome (CRL-7250 [5]) | outcome (HACAT [4]) | Potency (MCC-13) | Potency (MKL-2) | Potency (WaGa) | Potency (C33A)
active: Potency (UISO) 29.9 µM

Cn1c(CCCC(=O)O)nc2cc(N(CCCl)CCCl)ccc21
18.8 µM (active) and inactive: Potency (WaGa)
inactive: Potency (TAB113) | Potency (TAB165) | max response (CRL-7250 [1]) 3.94% | outcome (CRL-7250 [1]) | max response (HaCat [2]) -5.87% and -9.93% | max response (KB-3-1) 3.92% and 3.13% | max response (NIH3T3 [3]) -2.08% and -18.1% | outcome (CRL-7250 [5]) | outcome (HEK293T) | Potency (MCC-13) | Potency (MKL-1) | Potency (UISO) | Potency (C33A)

CCN(CC)C(=O)N[C@@H]1C=C2c3cccc4[nH]cc(c34)C[C@@H]2N(C)C1
inactive: outcome (CRL-7250 [1]) | max response (HEK293) -11.8% | max response (HaCat [2]) -0.0252% | max response (KB-3-1) -10.6% | outcome (NIH3T3 [3]) | outcome (CRL-7250 [5]) | Potency (MCC-13) | Potency (MKL-1) | Potency (MKL-2) | outcome (NIH3T3 [6]) | Potency (UISO) | Potency (WaGa) | Potency (C33A)

CCN(C(C)=O)c1cccc(-c2ccnc3c(C#N)cnn23)c1
inactive: Potency (TAB109) | Potency (TAB113) | Potency (TAB165) | Potency (W2) | max response (CRL-7250 [1]) -2.01% | outcome (HEK293) | outcome (HaCat [2]) | max response (KB-3-1) 1.34% | outcome (NIH3T3 [3]) | outcome (HACAT [4]) | outcome (HEK293T) | Potency (MCC-13) | Potency (MKL-1) | Potency (MKL-2) | outcome (NIH3T3 [6]) | Potency (UISO) | Potency (WaGa) | Potency (C33A)

CC(C)(C)NCC(O)c1cc(Cl)c(N)c(Cl)c1 (stereo unspecified)
inactive: outcome (CRL-7250 [1]) | max response (HEK293) -10.9% | max response (HaCat [2]) -3.36% | max response (KB-3-1) -14.9% | outcome (NIH3T3 [3]) | outcome (CRL-7250 [5]) | Potency (MCC-13) | Potency (MKL-1) | Potency (MKL-2) | outcome (NIH3T3 [6]) | Potency (UISO) | Potency (WaGa) | Potency (C33A)
active: Potency (W2) 6.75 µM

CC(C)CC(N(C)C)C1(c2ccc(Cl)cc2)CCC1 (stereo unspecified)
inactive: Potency (TAB109) | Potency (TAB113) | Potency (TAB165) | Potency (W2) | max response (CRL-7250 [1]) 1.51% and -18.8% | max response (HEK293) 3.97% and -10.6% | max response (HaCat [2]) -11.1% | outcome (HaCat [2]) | max response (KB-3-1) 20.9% and 1.72% | max response (NIH3T3 [3]) -0.177% | outcome (NIH3T3 [3]) | outcome (HACAT [4]) | Potency (MCC-13) | Potency (MCC-26) | Potency (MKL-1) | Potency (MKL-2) | outcome (NIH3T3 [6]) | Potency (UISO) | Potency (WaGa) | Potency (C33A)

NN=C(N)N
inactive: Potency (TAB109) | Potency (TAB113) | Potency (TAB165) | Potency (W2) | outcome (CRL-7250 [1]) | max response (HEK293) -4.43% | max response (HaCat [2]) -1.38% | max response (KB-3-1) 8.75% | max response (NIH3T3 [3]) -4.47% | outcome (CRL-7250 [5]) | Potency (MCC-13) | Potency (MKL-1) | Potency (MKL-2) | Potency (UISO) | Potency (WaGa) | Potency (C33A)

O=C1CC[C@@]2(O)[C@H]3Cc4ccc(O)c5c4[C@@]2(CCN3CC2CC2)[C@H]1O5
inactive: max response (CRL-7250 [1]) -7.93% | outcome (CRL-7250 [1]) | max response (HEK293) -3.14% and -3.82% | outcome (HaCat [2]) | max response (KB-3-1) 6.29% | outcome (KB-3-1) | max response (NIH3T3 [3]) -0.716% | outcome (NIH3T3 [3]) | outcome (CRL-7250 [5]) | outcome (HACAT [4]) | Potency (MCC-13) | Potency (MKL-1) | Potency (MKL-2) | outcome (NIH3T3 [6]) | Potency (UISO) | Potency (WaGa) | Potency (C33A)

From PubChem BioAssay (NCATS)
